Assay results: publication PMC5700166

Target: GST-Hu-p50 (Homo sapiens, UniProt P19838 7-356)
Assay: protein-binding microarray (PBM); PBM: ~300 nM protein, 6 mM HEPES pH 7.8, 80 mM KCl, 0.5 mM EDTA, 0.5 mM EGTA, 6% glycerol, 35 ng/ul poly-dIdC, 1% milk, 1 h, room temperature; Ap Aiptasia and Nv Nematostella (sea anemones) / Co Capsaspora / Aq Amphimedon (sponge) / Dm Drosophila / Hu human; RHD is the Rel homology domain; high values mean tight binding
Settings: dsDNA, one strand shown

GST-Hu-p50, sequence (P19838 7-356): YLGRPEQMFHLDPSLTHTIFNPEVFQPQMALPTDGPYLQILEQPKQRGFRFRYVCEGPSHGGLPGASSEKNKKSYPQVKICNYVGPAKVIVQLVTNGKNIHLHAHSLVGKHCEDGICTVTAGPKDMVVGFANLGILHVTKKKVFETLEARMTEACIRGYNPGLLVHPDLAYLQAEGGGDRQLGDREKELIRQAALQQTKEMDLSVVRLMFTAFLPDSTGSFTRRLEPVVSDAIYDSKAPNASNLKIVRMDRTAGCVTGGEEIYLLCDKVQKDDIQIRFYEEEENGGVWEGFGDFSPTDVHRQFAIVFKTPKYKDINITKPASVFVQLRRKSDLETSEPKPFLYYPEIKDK

Sequence | binding signal
CCGATTAACATCAAGAGTTCCCCTGATGTTAATCGGGTCTTGATTCGCTTGACGCTGCTG | 5.23 z-score
CCGATTAACATCAGGGGATAATATGATGTTAATCGGGTCTTGATTCGCTTGACGCTGCTG | 4.49 z-score
CCGATTAACATCACCATTATAGGTGATGTTAATCGGGTCTTGATTCGCTTGACGCTGCTG | 1.68 z-score
CCGATTAACATCAGGAAACACCATGATGTTAATCGGGTCTTGATTCGCTTGACGCTGCTG | 1.95 z-score
CCGATTAACATCACGGAAATTTATGATGTTAATCGGGTCTTGATTCGCTTGACGCTGCTG | 1.44 z-score
CCGATTAACATCAATAAATTTCCTGATGTTAATCGGGTCTTGATTCGCTTGACGCTGCTG | 1.15 z-score
CCGATTAACATCAACGGGTCCCTTGATGTTAATCGGGTCTTGATTCGCTTGACGCTGCTG | 1.31 z-score
CCGATTAACATCACCCGAGTGCGTGATGTTAATCGGGTCTTGATTCGCTTGACGCTGCTG | 1.1 z-score
CCGATTAACATCAGGGAACGCCCTGATGTTAATCGGGTCTTGATTCGCTTGACGCTGCTG | 2.04 z-score
CCGATTAACATCAGGAAAAACCATGATGTTAATCGGGTCTTGATTCGCTTGACGCTGCTG | 1.05 z-score
CCGATTAACATCAAATAATTCCCTGATGTTAATCGGGTCTTGATTCGCTTGACGCTGCTG | 5.03 z-score
CCGATTAACATCACCGTTTAGGTTGATGTTAATCGGGTCTTGATTCGCTTGACGCTGCTG | 1.22 z-score
CCGATTAACATCACCGAACTAACTGATGTTAATCGGGTCTTGATTCGCTTGACGCTGCTG | 1.23 z-score
CCGATTAACATCACGGACACCCCTGATGTTAATCGGGTCTTGATTCGCTTGACGCTGCTG | 1.06 z-score
CCGATTAACATCAACCAATCCCCTGATGTTAATCGGGTCTTGATTCGCTTGACGCTGCTG | 4.9 z-score
CCGATTAACATCACCGGAAATCCTGATGTTAATCGGGTCTTGATTCGCTTGACGCTGCTG | 1.78 z-score
CCGATTAACATCATTAATGACGGTGATGTTAATCGGGTCTTGATTCGCTTGACGCTGCTG | 1.09 z-score
CCGATTAACATCAGGGAGACCCCTGATGTTAATCGGGTCTTGATTCGCTTGACGCTGCTG | 3.48 z-score
CCGATTAACATCAGGAAATACCATGATGTTAATCGGGTCTTGATTCGCTTGACGCTGCTG | 1.08 z-score
CCGATTAACATCAACGTTTTCCCTGATGTTAATCGGGTCTTGATTCGCTTGACGCTGCTG | 3.09 z-score

Sequence | binding signal
CCGATTAACATCACAAAAAATTTTGATGTTAATCGGGTCTTGATTCGCTTGACGCTGCTG | 1.65 z-score
CCGATTAACATCAACGGTGGAAATGATGTTAATCGGGTCTTGATTCGCTTGACGCTGCTG | 1.15 z-score
CCGATTAACATCAGGGAAAAAAATGATGTTAATCGGGTCTTGATTCGCTTGACGCTGCTG | 4.58 z-score
CCGATTAACATCAGAAATCCCAATGATGTTAATCGGGTCTTGATTCGCTTGACGCTGCTG | 2.35 z-score
CCGATTAACATCAGGAATTGCCCTGATGTTAATCGGGTCTTGATTCGCTTGACGCTGCTG | 1.09 z-score
CCGATTAACATCACGATTTTCCCTGATGTTAATCGGGTCTTGATTCGCTTGACGCTGCTG | 3.78 z-score
CCGATTAACATCAAAAATTTCCTTGATGTTAATCGGGTCTTGATTCGCTTGACGCTGCTG | 1.32 z-score
CCGATTAACATCATTCCACCAGGTGATGTTAATCGGGTCTTGATTCGCTTGACGCTGCTG | 1.04 z-score
CCGATTAACATCACCAAATTTCCTGATGTTAATCGGGTCTTGATTCGCTTGACGCTGCTG | 1.31 z-score
CCGATTAACATCAATAAAATTCCTGATGTTAATCGGGTCTTGATTCGCTTGACGCTGCTG | 1.02 z-score
CCGATTAACATCAACCTTTCCCCTGATGTTAATCGGGTCTTGATTCGCTTGACGCTGCTG | 4.06 z-score
CCGATTAACATCAGGGCAAACCCTGATGTTAATCGGGTCTTGATTCGCTTGACGCTGCTG | 1.57 z-score
CCGATTAACATCAGGGGAACTCATGATGTTAATCGGGTCTTGATTCGCTTGACGCTGCTG | 4.82 z-score
CCGATTAACATCAGGAACACCCCTGATGTTAATCGGGTCTTGATTCGCTTGACGCTGCTG | 2.26 z-score
CCGATTAACATCAAAAGTTTCCCTGATGTTAATCGGGTCTTGATTCGCTTGACGCTGCTG | 5.09 z-score
CCGATTAACATCACGGCAACCCCTGATGTTAATCGGGTCTTGATTCGCTTGACGCTGCTG | 1.19 z-score
CCGATTAACATCAGGGGTAACACTGATGTTAATCGGGTCTTGATTCGCTTGACGCTGCTG | 1.68 z-score
CCGATTAACATCACCGGATTTCCTGATGTTAATCGGGTCTTGATTCGCTTGACGCTGCTG | 2.28 z-score
CCGATTAACATCAGAAAATTTCCTGATGTTAATCGGGTCTTGATTCGCTTGACGCTGCTG | 1.69 z-score
